Activity calls are given as the source filed them.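 Rule for the calls, unless noted: active = compound whose remaining NAD level is above about 45 nM (limit read from the data); inactive = the rest.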

Chain of NAD(+) hydrolase SARM1 (Homo sapiens) (Q6SZW1 whole entry, looked up): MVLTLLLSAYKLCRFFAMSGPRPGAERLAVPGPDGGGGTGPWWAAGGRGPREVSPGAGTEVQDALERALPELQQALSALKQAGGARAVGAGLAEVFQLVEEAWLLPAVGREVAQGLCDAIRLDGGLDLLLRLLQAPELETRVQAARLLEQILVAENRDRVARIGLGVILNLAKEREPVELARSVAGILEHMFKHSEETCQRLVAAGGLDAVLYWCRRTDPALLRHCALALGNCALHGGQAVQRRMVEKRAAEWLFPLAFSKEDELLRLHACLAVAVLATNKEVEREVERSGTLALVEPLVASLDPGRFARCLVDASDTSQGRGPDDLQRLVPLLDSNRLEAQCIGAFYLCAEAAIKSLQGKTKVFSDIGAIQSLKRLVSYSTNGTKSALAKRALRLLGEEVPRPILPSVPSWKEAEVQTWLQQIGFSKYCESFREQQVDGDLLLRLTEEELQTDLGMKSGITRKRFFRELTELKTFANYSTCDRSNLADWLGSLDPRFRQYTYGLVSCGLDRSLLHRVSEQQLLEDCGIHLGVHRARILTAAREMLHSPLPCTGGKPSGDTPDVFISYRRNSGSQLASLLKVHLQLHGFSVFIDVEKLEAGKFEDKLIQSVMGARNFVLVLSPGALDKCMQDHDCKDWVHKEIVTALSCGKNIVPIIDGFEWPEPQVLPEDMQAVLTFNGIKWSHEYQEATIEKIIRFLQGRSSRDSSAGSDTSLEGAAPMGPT

Test system in one experiment: not listed separately
As to the kind of experiment: drug combination growth inhibition, ovarian cancer – cell-based, oncology-focused library, rucaparib conditional, profiling panel (AID 1508598;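 active = normalized viability below 100% at a tested concentration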). The following applies: patient-derived ovarian cancer cells, CellTiter-Glo viability, 144 h; at 1.25 µM; OCI-P5x cells; with rucaparib 20 µM; active compounds read low; 100% = cells with rucaparib alone.
Consider `Cc1ccc(-c2cc(C(F)(F)F)nn2-c2ccc(S(N)(=O)=O)cc2)cc1`, for which the viability is 109% (inactive).
For the compound `CN(CCOc1ccc(CC2SC(=O)NC2=O)cc1)c1ccccn1` (stereo not drawn), the viability is 101% (inactive).
The same measure, in the same setting: the result for `CCCCCCNC(=O)n1cc(F)c(=O)[nH]c1=O` reads 95.1% (active).
Consider `O=c1[nH]cc(F)c(=O)[nH]1`, for which the viability is 99.6% (active).

The same experiment, now with this note: patient-derived ovarian cancer cells, CellTiter-Glo viability, 144 h; at 1.25 µM; OCI-P5x cells; without rucaparib; active compounds read low.
For `Cc1ccc(-c2cc(C(F)(F)F)nn2-c2ccc(S(N)(=O)=O)cc2)cc1`, the viability was 105% (inactive).
`CN(CCOc1ccc(CC2SC(=O)NC2=O)cc1)c1ccccn1` (stereo not drawn): the viability is 115% (inactive).
For the compound `CCCCCCNC(=O)n1cc(F)c(=O)[nH]c1=O`, the viability was 104% (inactive).
Regarding `O=c1[nH]cc(F)c(=O)[nH]1`, the viability is 102% (inactive).

The experiment is the same for the next values; noted with them: patient-derived ovarian cancer cells, CellTiter-Glo viability, 144 h; at 5 µM; OCI-C5x cells; with rucaparib 10 µM; active compounds read low; 100% = cells with rucaparib alone.
For the compound `Cc1ccc(-c2cc(C(F)(F)F)nn2-c2ccc(S(N)(=O)=O)cc2)cc1`, the viability is 122% (inactive).
On the same count and under the same terms, for `CN(CCOc1ccc(CC2SC(=O)NC2=O)cc1)c1ccccn1` (stereo not drawn) the value was 106% (inactive); for `CCCCCCNC(=O)n1cc(F)c(=O)[nH]c1=O`, 223% (inactive).
Turning to `O=c1[nH]cc(F)c(=O)[nH]1`, the viability is 236% (inactive).

The same experiment, now with this note: patient-derived ovarian cancer cells, CellTiter-Glo viability, 144 h; at 5 µM; OCI-C5x cells; without rucaparib; active compounds read low.
`Cc1ccc(-c2cc(C(F)(F)F)nn2-c2ccc(S(N)(=O)=O)cc2)cc1`: the viability is 131% (inactive).
On the same count and under the same terms, the result for `CN(CCOc1ccc(CC2SC(=O)NC2=O)cc1)c1ccccn1` (stereo not drawn) reads 133% (inactive); that for `CCCCCCNC(=O)n1cc(F)c(=O)[nH]c1=O`, 172% (inactive).
For the compound `O=c1[nH]cc(F)c(=O)[nH]1`, the viability is 146% (inactive).

The same experiment, now with this note: patient-derived ovarian cancer cells, CellTiter-Glo viability, 144 h; at 5 µM; OCI-P5x cells; with rucaparib 20 µM; active compounds read low; 100% = cells with rucaparib alone.
Consider `Cc1ccc(-c2cc(C(F)(F)F)nn2-c2ccc(S(N)(=O)=O)cc2)cc1`, for which the viability is 109% (inactive).
Still for that read-out and setting: for `CN(CCOc1ccc(CC2SC(=O)NC2=O)cc1)c1ccccn1` (stereo not drawn) the value was 103% (inactive); for `CCCCCCNC(=O)n1cc(F)c(=O)[nH]c1=O`, 76.9% (active); for `O=c1[nH]cc(F)c(=O)[nH]1`, 82.4% (active).

The experiment is the same for the next values; noted with them: patient-derived ovarian cancer cells, CellTiter-Glo viability, 144 h; at 5 µM; OCI-P5x cells; without rucaparib; active compounds read low.
As for `Cc1ccc(-c2cc(C(F)(F)F)nn2-c2ccc(S(N)(=O)=O)cc2)cc1`, the viability is 105% (inactive).
As to `CN(CCOc1ccc(CC2SC(=O)NC2=O)cc1)c1ccccn1` (stereo not drawn), the viability was 116% (inactive).
As for `CCCCCCNC(=O)n1cc(F)c(=O)[nH]c1=O`, the viability is 77.9% (active).
Still for that read-out and setting: the result for `O=c1[nH]cc(F)c(=O)[nH]1` reads 73.4% (active).

Another experiment concerns the target NAD(+) hydrolase SARM1 (Homo sapiens) (UniProt Q6SZW1). As to the kind of experiment: blocking NAD cleavage by SARM1 SAM-TIR – cell lysate, NAD-Glo luminescence (AID 1508614).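 Note: higher remaining NAD means stronger inhibition of SARM1 NADase.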 The following applies: SAM-TIR HEK293T lysate NADase, at 1 µM, active compounds read high.
In the case of `OCCN1CCN(CCCN2c3ccccc3Sc3ccc(C(F)(F)F)cc32)CC1`, the remaining NAD was 10 nM (inactive).
On the same count and under the same terms, for `NS(=O)(=O)c1cc2c(cc1Cl)NC=NS2(=O)=O` the value was 10 nM (inactive); for `O=C1C(CCS(=O)c2ccccc2)C(=O)N(c2ccccc2)N1c1ccccc1` (stereo not drawn), 10 nM (inactive).
The same measure, in the same setting: for `Cc1ccc(-c2cc(C(F)(F)F)nn2-c2ccc(S(N)(=O)=O)cc2)cc1` the value was 10 nM (inactive); for `Cc1ccccc1C(OCCN(C)C)c1ccccc1` (stereo not drawn), 10 nM (inactive); for `CCc1nc(N)nc(N)c1-c1ccc(Cl)cc1`, 10 nM (inactive).
The same measure, in the same setting: for `COc1cc2nc(N(C)CCCNC(=O)C3CCCO3)nc(N)c2cc1OC` (stereo not drawn) the value was 10 nM (inactive).
`CN(C)CCOC(c1ccc(Cl)cc1)c1ccccn1` (stereo not drawn): the remaining NAD was 10 nM (inactive).
Still for that read-out and setting: the result for `N[C@@H](C(=O)N[C@@H]1C(=O)N2C(C(=O)O)=C(Cl)CS[C@H]12)c1ccccc1` reads 10 nM (inactive); that for `Nc1ncn([C@@H]2O[C@H](CO)[C@@H](O)[C@H]2O)c(=O)n1`, 10 nM (inactive).
On the same count and under the same terms, for `NCc1ccc(S(N)(=O)=O)cc1` the value was 10 nM (inactive); for `Cc1ncc([N+](=O)[O-])n1CC(C)O` (stereo not drawn), 10 nM (inactive).
Still for that read-out and setting: for `Cc1ccc(C)c(OCCCC(C)(C)C(=O)O)c1` the value was 10 nM (inactive); for `CN1CCCC(n2nc(Cc3ccc(Cl)cc3)c3ccccc3c2=O)CC1` (stereo not drawn), 10 nM (inactive); for `NS(=O)(=O)c1cc2c(cc1C(F)(F)F)NC(Cc1ccccc1)NS2(=O)=O` (stereo not drawn), 10 nM (inactive).
With `COC1=CC(=O)C[C@@H](C)[C@]12Oc1c(Cl)c(OC)cc(OC)c1C2=O`, the remaining NAD was 10 nM (inactive).
Same read-out and setting: for `Cc1cn([C@H]2C[C@H](N=[N+]=[N-])[C@@H](CO)O2)c(=O)[nH]c1=O` the value was 10 nM (inactive); for `CN(CCOc1ccc(CC2SC(=O)NC2=O)cc1)c1ccccn1` (stereo not drawn), 10 nM (inactive).
On the same count and under the same terms, for `COc1ccc(OC)c(C(O)CNC(=O)CN)c1` (stereo not drawn) the value was 10 nM (inactive); for `OC(CCN1CCCC1)(c1ccccc1)C1CCCCC1` (stereo not drawn), 10 nM (inactive); for `NC(=O)N1c2ccccc2CC(=O)c2ccccc21`, 10 nM (inactive).
The same measure, in the same setting: for `CCCNCC(O)COc1ccccc1C(=O)CCc1ccccc1` (stereo not drawn) the value was 10 nM (inactive); for `C/C=C/C(=O)N(CC)c1ccccc1C`, 10 nM (inactive); for `CCCCCCNC(=O)n1cc(F)c(=O)[nH]c1=O`, 10 nM (inactive).

By viability is commonly meant a read-out of living cells in per cent, often relative to untreated cells.

Values taken from PubChem BioAssay.
